Bioassay records: PubChem BioAssay, several laboratories
TRPM1 prom inh: inhibitors of MITF-driven TRPM1 promoter in melanoma cells. inhibition, % at 12.5 µM. 0.83% of 330,000 active. SK-MEL-5 TRPM1 promoter luciferase, 24 h;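 active = mean inhibition across replicates of 60% or more, whatever share of single replicates reaches that level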
MITF act: activators of MITF-driven TRPM1 promoter activity in SK-MEL-5 cells. SK-MEL-5 TRPM1-promoter luciferase, 24 h; % of positive control, neutral wells = 0. activation, % at 12.5 µM. 0.75% of 300,000 active. AID 588334;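 active = mean activation of at least 80% with every replicate also reaching 80%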;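 also: 0% = neutral control wells and 100% = parthenolide positive control wells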
TWEAK Fn14 block: TWEAK-Fn14 signaling inhibition; TWEAK-stimulated Fn14 reporter cells, luciferase luminescence, 8 h; inhibition, % at 10 µM; 2% of 360,000 active; AID 1159606; in the data active = inhibition above about 50%
LMP1 NFkB inh: Epstein-Barr LMP1 NF-kappaB reporter inhibition; 0.69% of 350,000 active; AID 504558; inhibition, % at 12.5 µM; LMP1-induced NF-kappaB luciferase reporter cells, luminescence; in the data active = inhibition above about 41%;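 also: 0% = neutral control wells and 100% = reference inhibitor control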
TROY NFkB inh: inhibitors of TROY-dependent NF-kB signaling; Q293 LMP1-TROYcd NF-kB luciferase reporter, 4 h; inhibition, % at 10 µM; 0.98% of 360,000 active; AID 1347056;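 active = compounds whose plate-normalised and pattern-corrected inhibition of the luciferase reporter signal at the single screening dose is 50% or more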
LGR2 antag: blocks bursicon-induced cAMP signaling via Drosophila LGR2 | 0.35% of 380,000 active | inhibition, % at 9.99 µM | HEK293 LGR2, CRE-luciferase, bursicon-stimulated, 4 h;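 active = drop in luminescence signal, shown as inhibition above about 50% in the replicate tests, limit read from the data, passing the limit was not always enough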;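 also: agonist challenge used bursicon conditioned medium at about half maximal strength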
An asterisk follows results filed as active; ? = inconclusive; / = no result given. Compounds with a hit are over-represented: about 3% of the library has one in this group of screens.

SMILES	TRPM1 prom inh	MITF act	TWEAK Fn14 block	LMP1 NFkB inh	TROY NFkB inh	LGR2 antag
C[C@@H]1CN([C@@H](C)CO)C(=O)c2cc(NS(=O)(=O)c3cn(C)cn3)ccc2O[C@@H](C)CCCCO[C@H]1CN(C)C(=O)CCC(F)(F)F	/	/	/	/	/	-25.1
C[C@H](CO)N1C[C@H](C)[C@H](CN(C)Cc2ccccc2)Oc2ccc(NS(=O)(=O)c3cccs3)cc2C1=O	/	/	/	/	/	-24.2
C[C@H](CO)N1C[C@H](C)[C@@H](CN(C)S(=O)(=O)c2cccs2)OCCCC[C@H](C)Oc2ccc(NC(=O)Nc3cccc4ccccc34)cc2C1=O	/	/	/	/	/	12.8
O=C(Nc1cccc(C(F)(F)F)c1)Nc1nnc([C@H]2C[C@H](O)[C@@H](CO)O2)s1	/	/	30.7	/	-10.6	41.2
CC(=O)OCCCNc1cc(Sc2ccc(Cl)cc2)c2nonc2c1[N+](=O)[O-]	75.3*	-74.5	79.2*	27.3	51.0*	?
CN1CCCC1CCNc1ccc2c(=O)c3ccccc3oc2c1 (stereo unspecified)	-89.8	89.3*	-18.7	-25.1	14.1	/
Oc1c(CN2CCOCC2)cc(CN2CCOCC2)c(O)c1O	-4.4	9.0	52.2*	2.8	5.0	20.8
O=C(Cc1cccc(C(F)(F)F)c1)NCc1cccc(Cl)c1	4.5	-4.0	17.1	4.9	-6.8	0.7
O=C(CC1CC1)Nc1ccc2c(c1)[C@H]1C[C@@H](CC(=O)NC3CCCCC3)O[C@@H](CO)[C@H]1O2	/	/	/	/	/	7.8
Cc1ccc(C(=O)Nc2sc3c(c2C#N)CCCCC3)cc1C	-118.8	119.0*	-5.7	-43.2	-58.3	/
CCC(=O)N(C)C[C@@H]1Oc2cc(-c3ccccc3)ccc2S(=O)(=O)N([C@@H](C)CO)C[C@@H]1C	/	/	/	/	/	6.9
CCCc1nc2ccc(NC(C)=O)cc2c(=O)n1Cc1ccc(Cl)cc1	-80.6	82.0*	-36.4	-40.1	-53.7	-104.6
Nc1nnc(SCc2ccc(Cl)cc2)s1	-18.8	19.3	68.1*	-5.1	/	/
COc1ccc(Nc2oc(COc3ccc(Cl)cc3)nc2C#N)cc1	27.1	-26.8	88.1*	46.1*	32.4	/
O=C1C=C(N(CCO)Cc2ccccc2)c2ccccc2C1=O	106.5*	-106.3	37.0	16.6	5.2	/
O=C(Cc1ccncc1)NCC[C@@H]1CC[C@H](NC(=O)Nc2cccc(F)c2)[C@H](CO)O1	/	/	/	/	/	1.6
C[C@H]1CN([C@@H](C)CO)C(=O)c2cc(/C=C/c3ccccc3)cnc2O[C@@H]1CN(C)C(=O)c1ccccc1	/	/	/	/	/	-16.7
O=C(CC(SCCO)c1ccc2c(c1)OCO2)c1cccs1 (stereo unspecified)	-84.0	88.2*	-17.1	-33.1	-72.2	-55.5
COC(=O)[C@@H](NC(=O)Nc1ccc2c(c1)OCCO2)C(C)C	-3.0	3.6	-3.5	-7.1	29.3	14.4
C[C@@H](NC(=O)C[C@H]1C[C@@H]2c3cc(NC(=O)C4CCOCC4)ccc3O[C@@H]2[C@@H](CO)O1)c1ccccc1	/	/	/	/	/	-17.8
CCOC(=O)c1ccc(NC(=O)CCSCCc2ccccn2)cc1	-81.9	85.9*	-13.4	5.9	-4.3	10.0
CCCCCn1cnc2c(sc3nc4c(cc32)CSC(C)(C)C4)c1=O	-95.5	94.1*	39.9	-20.8	48.0	-74.0
C[C@H]1CN([C@@H](C)CO)C(=O)c2cc(-c3cccc(C#N)c3)cnc2O[C@H]1CN(C)Cc1ccncc1	/	/	/	/	/	4.7
Cc1cc(NC(=O)c2ccc(C)s2)n(-c2nc3ccccc3[nH]2)n1	-6.8	4.5	2.0	66.6*	-23.7	-32.3
Cc1ccc(NC(=O)N2CCc3ccccc3C2)cc1C	-91.8	95.1*	-4.1	-13.5	-53.7	-78.8
SMILES	TRPM1 prom inh	MITF act	TWEAK Fn14 block	LMP1 NFkB inh	TROY NFkB inh	LGR2 antag
CC(C)c1cn(CC[C@H]2CC[C@@H](NC(=O)C3CCCCC3)[C@@H](CO)O2)nn1	/	/	/	/	/	17.6
COCC#Cc1ccc2c(c1)O[C@H](CN(C)CC1CCOCC1)[C@H](C)CN([C@H](C)CO)S2(=O)=O	/	/	/	/	/	-16.3
COc1ccc(NC(=O)/C(Cl)=C(/Cl)S(=O)Cc2ccc(Cl)cc2)cn1 (stereo unspecified)	93.7*	-93.2	100.8*	77.8*	89.8*	101.4*
CCS(=O)(=O)N1CCC2(CC1)CN(Cc1ccccc1)[C@@H](CO)c1c2c2ccc(OC)cc2n1C	/	/	/	/	/	-1.8
C#CCOCCOCCOCCNc1nc(N2CCN(C(=O)CCCCCCCCCCNC(=O)[C@H]([C@@H](C)CC)n3cc(CCCCCN)nn3)CC2)nc(N2CCN(C(=O)CCCCCCCCCCNC(=O)[C@H](CO)n3cc(CCCCCN)nn3)CC2)n1	81.6*	-80.8	-21.4	6.3	20.8	/
CN(C)C(=O)NC1c2ccccc2-c2ccccc21	13.3	-13.8	-0.4	-0.7	-18.4	-26.2
CCSCCc1nnc(NC(=O)Nc2cccc(C(F)(F)F)c2)s1	66.9*	-64.4	63.8*	5.1	63.0*	27.6
COc1cc(CNCCCN2CCOCC2)cc(Br)c1OCC(=O)N1CCCCC1	1.5	2.8	13.4	-3.4	-7.9	-19.2
COc1ccc2nc(N3CCC(C)CC3)c(C#N)cc2c1	-69.4	83.6*	-12.2	-27.2	-15.8	/
COc1cc([N+](=O)[O-])cc(/C=N/NC(=O)C(C)Nc2cccc3ccccc23)c1O (stereo unspecified)	14.8	-15.4	86.9*	3.0	57.2*	18.7
N#C/C(=C\c1ccco1)C(=O)NCc1ccccc1	-2.3	3.3	9.9	-2.4	8.1	/
O=C(Nc1cccc2[nH]ncc12)c1ccc(F)cc1	-88.6	96.2*	58.9*	38.2	14.5	/
Nc1c(S(=O)(=O)c2cccs2)c2nc3ccccc3nc2n1/N=C/c1cccc(O)c1	20.6	-19.5	80.9*	-3.1	35.2	/
COC(=O)c1ccc(NC(=S)Nc2ccccn2)cc1	-105.6	112.5*	-30.0	-21.6	-46.7	/
O=C(CSc1ccc(-c2ccccn2)nn1)c1ccc([N+](=O)[O-])cc1	-11.9	12.8	-11.5	-1.6	-18.0	-4.5
COc1cccc(N(CC(=O)NC(C)(C)C)C(=O)C2CSC(=O)C2)c1 (stereo unspecified)	-1.5	3.2	4.4	-0.2	7.5	21.1
COc1ccc(/C=N/OCC(=O)NC(c2ccccc2)c2ccccc2)cc1OC	20.9	-18.4	51.8*	24.6	25.5	-14.5
COc1cccc(CNC(=O)C[C@@H]2C=C[C@H](NC(=O)C3CCC3)[C@@H](CO)O2)c1	/	/	/	/	/	16.3
Cc1ccc(-c2n[nH]c(=S)n2/N=C/c2ccncc2)cc1	-1.0	3.8	71.9*	6.2	26.9	-1.0
O=C(c1ccc(S(=O)(=O)c2ccccc2Cl)c([N+](=O)[O-])c1)N1CCN(Cc2ccccc2)CC1	76.1*	-75.7	73.8*	24.0	33.8	21.3
Nc1ccc(C(=O)NN2C(=O)[C@H](Cl)C2c2ccc(Cl)cc2)cc1 (stereo partly specified)	80.5*	-79.4	64.6*	-9.3	-23.3	-11.3
